The campaign covered roughly 2,300 compounds. About 1,200 (52%) were called active. About 34% were inconclusive and are not listed. The set was probably picked from earlier hits. Some of the results follow. A number with no mark means an inactive call. The call rests on the fitted dose curve; in most records, active means well fitted inhibition curve with a large enough effect; inconclusive means small, poorly fitted or top-dose-only effect, or effect the other way; inactive means no such curve, though single readings can be large or run the other way.
Experiment: Confirmation screen for delayed death inhibitors of the malarial parasite plastid, 48 hour incubation; further: nearly all actives have a fitted effect of over 65% in size
Details: P. falciparum-infected erythrocytes, luciferase growth; series mostly up to 28.7 µM; activity change, negative = inhibition: at the top concentration
Procedure, shortened: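 Erythrocytes infected with luciferase-expressing P. falciparum (2% hematocrit, 0.1% parasitemia) incubated with compounds 48 hours at 37 C, 5% CO2, in RPMI/Albumax. Growth inhibition scored as reduced luminescence after detection reagent.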
On the % scale 0 is the no-effect control and ±100 the full control effect; potency means the concentration at half of the fitted maximal effect.

Structure (SMILES)	Potency	activity change, negative = inhibition [%]
Cn1nnnc1Sc1ncnc2scc(-c3ccsc3)c12	4.47 µM (active)	–
CSc1nnc2c3ccccc3n(CCc3ccccc3)c2n1	15.8 µM (active)	–
O=C(NC1CCCC1)c1ccc([N+](=O)[O-])s1	14.1 µM (active)	–
COC(=O)c1ccc(CNCC(=O)Nc2ccc(C(=O)OC)cc2)cc1	–	-23.3
N#CCc1nc(C(c2ccccc2)c2ccccc2)no1	7.94 µM (active)	–
COC(=O)C1=C(C)NC2=C(C(=O)CC(c3cccs3)C2)C1c1ccsc1 (stereo not drawn)	14.1 µM (active)	–
O=C(CSc1nc(-c2ccco2)cc(C(F)(F)F)n1)Nc1ccccc1C(F)(F)F	14.1 µM (active)	–
COc1ccc(OC)c(NC(=O)c2ccccc2N(C)S(=O)(=O)c2ccc(C)cc2)c1	14.1 µM (active)	–
C=CCN=c1scc(-c2ccc(F)cc2)n1/N=C/c1ccccn1	6.31 µM (active)	–
C#CCOCCOCCOCCNc1nc(N2CCN(C(=O)Cn3cc(CC(C)O)nn3)CC2)nc(N2CCN(C(=O)[C@H](C)n3cc(CCCN=C(N)N)nn3)CC2)n1 (stereo partly drawn)	–	-25.6
Cn1nc(CC(=O)Nc2ncc(Br)s2)c2ccccc2c1=O	11.2 µM (active)	–
COc1ccc(C(=O)NC2CC2)cc1OC1CCN(C/C=C/c2ccccc2)CC1	8.91 µM (active)	–
COc1cccc(NC(=O)c2ccc3c(c2)C(=O)N(CC2CCCO2)C3=O)c1 (stereo not drawn)	–	-4.19
CC(=O)Nc1ccc(NC(=O)c2ccc(C3SCC(=O)N3CCc3ccccc3)cc2)cc1 (stereo not drawn)	8.91 µM (active)	–
CC1=Nc2cc(C(=O)N3CCCC3)ccc2Sc2ccc(C)cc21	5.62 µM (active)	–
Cc1ccc(-c2nnc(N3CCOCC3)c3ccccc23)cc1S(=O)(=O)NCC1CCCO1 (stereo not drawn)	7.08 µM (active)	–
N#CCc1ccc(C(=O)c2ccccc2F)s1	–	0.887
O=C(c1ccccc1Br)N1CCN(c2ccccn2)CC1	–	5.69
COc1ccccc1-c1cc(C(=O)N/N=C/c2cccs2)c2ccccc2n1	5.62 µM (active)	–
CC1=C(C(=O)NC2CC(C)(C)Cc3c2cnn3-c2ccc(C)cc2)OCCO1 (stereo not drawn)	12.6 µM (active)	–
O=C(NNc1ccnc2cc(Cl)ccc12)C1CCCCC1	0.891 µM (active)	–
COc1cc(C(=O)Nc2ccc(Nc3ccccc3)cc2)cc(OC)c1OC	11.2 µM (active)	–

Structure (SMILES)	Potency	activity change, negative = inhibition [%]
CCOC(=O)c1ccc(N2N=C(C)/C(=C/C=C/c3ccco3)C2=O)cc1	6.31 µM (active)	–
O=C(Nc1ccc(N2CCOCC2)c(Cl)c1)c1cc2ccccc2o1	2.51 µM (active)	–
COc1cc(OC)cc(C(=O)Nc2ccc3c(c2)CCCN3C(=O)c2cccs2)c1	12.6 µM (active)	–
CCN(CC)S(=O)(=O)c1cccc(NC(=O)c2cc(-c3cccs3)nn2-c2ccccc2)c1	11.2 µM (active)	–
CCCCNC(=O)c1onc(CSc2ccccc2C)c1C(=O)O	–	1.08
O=C(c1ccc(Cl)cc1)C(Cn1cncn1)C(Sc1ccccc1)c1ccccc1 (stereo not drawn)	14.1 µM (active)	–
OCC1(CCOc2ccccc2)CCN(Cc2nc3ccc(F)cc3[nH]2)CC1	12.6 µM (active)	–
CSc1ccccc1OCc1cc(C(=O)NCCn2ccnc2C)no1	–	15.8
Cc1ccc2c(c1)c1c3n2CCN(C(=O)CCl)C3CCC1 (stereo not drawn)	12.6 µM (active)	–
O=C(O)CCNS(=O)(=O)c1cccc(Br)c1	–	-11.5
COc1ccc(Nc2cccc(Cl)c2)c(C(=O)O)c1	–	-15.3
O=C(Nc1cccc(S(=O)(=O)NCc2ccco2)c1)c1cc(-c2ccc(F)cc2)nc2ccccc12	–	-0.526
Cc1ccc(S(=O)(=O)N2CCN(C(=O)c3ccc(Br)o3)CC2)c(C)c1	10 µM (active)	–
Cn1c(=O)c2c([nH]c(=O)n2C)n(C)c1=O	–	-0.358
O=C(CNC(=O)c1cccc(F)c1)N/N=C/c1ccc([N+](=O)[O-])s1	11.2 µM (active)	–
CCc1c(C)nc2nc(SCc3ccccc3Cl)[nH]n2c1=O	–	-18.3
Nc1nc(C2CC2)c(Sc2sc(N)nc2C2CC2)s1	–	-10.8
Cc1cc(C)n(-c2ccc(C(=O)Nc3ccc(S(=O)(=O)NCc4ccco4)cc3)cc2)n1	10 µM (active)	–
Cc1nn2c(Nc3ccccc3)c3c(nc2c1-c1ccccc1)CCC3	15.8 µM (active)	–
Cc1ccc(C(=O)C(C(=O)/C=C/c2ccccc2)=C2SCCCS2)cc1	14.1 µM (active)	–
Cc1ccc(S(=O)(=O)Nc2cc(=O)[nH]c(SCc3ccc(Cl)cc3)n2)cc1	11.2 µM (active)	–
